Calls of active or inactive are those of the source. The calls were made as follows: active = hit-call score of the fitted dose curve at least 0.9, where 1 is the maximum; inactive = score below 0.9.
assay: CEETOX_H295R_TESTO: CeeTox H295R High-throughput Steroidogenesis Assay for Testosterone (TESTO) (AID 2283457); settings: actives raise or lower the signal;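 as to AC50: cells exposed to chemicals for 48 h before medium collection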
Method in brief: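 Steroidogenesis in H295R cells following OECD 456 with minor changes; 48 h exposure. Medium testosterone by HPLC-MS/MS, DMSO as baseline, with MTT viability run in parallel.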

Structure (SMILES) | outcome | AC50
Nc1ccc(N)c2c1C(=O)c1ccccc1C2=O | inactive | 
BrCc1cccc(Oc2ccccc2)c1 |  | 34.5 µM (active)
OCc1cccc(Oc2ccccc2)c1 |  | 50 µM (active)
CCC(C)c1cc([N+](=O)[O-])cc([N+](=O)[O-])c1OC(=O)OC(C)C (stereo not given) | inactive | 
CCOC(=O)[C@@H](C)Oc1ccc(Oc2nc3ccc(Cl)cc3o2)cc1 | inactive | 
